# Measured values: PubChem BioAssay AID2148 (The Scripps Research Institute Molecular Screening Center, 2009)
# Hit rate of the full screen: of about 2,400 compounds, about 1,500 (62%) were called active. No stated cut-off is given here; in the data, active means inhibition above about 22%; inactive means the rest. The set was probably picked from earlier hits. Many of the other results were omitted from the sample, so actives are more common in it than they were.
# Biological target: Melanin-concentrating hormone receptor 1 (Homo sapiens) (UniProt Q99705)
# Assay: MCHR1 antagonists in cells, counter-screen for GPR7 antagonist project, cell-based, fluorescence, human (AID 2148);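 further: 0% = vehicle with agonist and 100% = vehicle without agonist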
# Details: MCHR1-expressing cells, fluorescence antagonist assay; at 4.4 µM; active compounds read high
row,SMILES,inhibition
1,CCOc1ccc(-c2cc(C)[n+](CCN(CC)CC)c(-c3ccc(OCC)cc3)c2)cc1,46.5% (active)
2,COc1ccc(Br)cc1CNCCc1cccc(Cl)c1,44.1% (active)
3,CCOC(=O)C1(Cc2ccc(Cl)cc2)CCN(C(C)CCn2cccn2)CC1 (stereo not drawn),26% (active)
